Inconclusive results are not listed. Activity calls are given as the source filed them. The calls were made as follows, unless noted: active = hit-call score of the fitted dose curve at least 0.9, where 1 is the maximum; inactive = score below 0.9.
Legend:
[1] = ATG_PBREM_CIS: Attagene CIS-FACTORIAL HepG2 Assay for human Phenobarbital-responsive Enhancer Module (PBREM) (AID 2282955); details: HepG2 PBREM cis-reporter, Attagene multiplexed transcription; actives raise or lower the signal
Method in brief: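 HepG2 cells transiently transfected with multiple cis-regulated reporter transcription units; endogenous factor activity at the PBREM element measured as reporter mRNA 24 h after dosing, via RT-PCR and capillary electrophoresis of fluorescent fragments; bidirectional fitting versus DMSO.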

[2] = biological target: Paired box protein Pax-6 (Homo sapiens) (UniProt P26367); test: ATG_Pax6_CIS: Attagene CIS-FACTORIAL HepG2 Assay for human Paired Box 6 (PAX6) (AID 2282956); details: HepG2 CIS-FACTORIAL PAX6 reporter transcription, RNA readout; actives raise or lower the signal
Method in brief: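 HepG2 cells transiently transfected with cis-promoter-driven multiplexed reporter units sensing endogenous transcription factor activity; 24 h chemical exposure. Reporter mRNA quantified by RT-PCR, 6-FAM labelling, HpaI digestion and capillary electrophoresis; bidirectional fit versus DMSO baseline.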

[3] = ATG_PXRE_CIS: Attagene CIS-FACTORIAL HepG2 Assay for human Pregnane X Receptor Element (PXRE) (AID 2282957); details: HepG2 Attagene CIS-FACTORIAL PXRE reporter, mRNA; actives raise or lower the signal
Method in brief: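 Cis-element reporter mRNA in human hepatoma HepG2 cells is measured 24 h post-dosing by RT-PCR, primer-extension labeling and capillary electrophoresis; gain or loss of signal is fitted relative to DMSO.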

[4] = ATG_Sox_CIS: Attagene CIS-FACTORIAL HepG2 Assay for human SRY-box transcription factor (SOX) (AID 2282960); details: HepG2 Attagene cis-factorial SOX reporter, mRNA; actives raise or lower the signal
Method in brief: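 HepG2 cells transiently transfected with cis-element-driven multiple reporter transcription units, dosed 24 h; reporter mRNA measured by RT-PCR, FAM labelling, HpaI digestion and capillary electrophoresis. Bidirectional fit versus DMSO baseline.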

[5] = biological target: Transcription factor Sp1 (Homo sapiens) (UniProt P08047); test: ATG_Sp1_CIS: Attagene CIS-FACTORIAL HepG2 Assay for human Specificity Protein 1 (Sp1) (AID 2282961); details: HepG2 Sp1 cis-reporter transcription, actives raise or lower the signal
Method in brief: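 HepG2 cells transiently transfected with multiple reporter transcription units driven by cis-regulatory elements; Sp1-responsive reporter mRNA measured 24 h after dosing by RT-PCR and capillary electrophoresis fluorescence, fitted bidirectionally against DMSO baseline.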

[6] = ATG_SREBP_CIS: Attagene CIS-FACTORIAL HepG2 Assay for human Sterol Regulatory Element Binding (SREBP) (AID 2282962); details: HepG2 Attagene cis-factorial SREBP reporter, mRNA; actives raise or lower the signal
Method in brief: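 HepG2 cells transiently transfected with multiplexed cis-promoter reporter units sensing endogenous transcription factors; reporter mRNA measured 24 h after dosing by RT-PCR, 6-FAM labeling, HpaI digestion and capillary electrophoresis. Bidirectional fit versus DMSO.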

[7] = biological target: Signal transducer and activator of transcription 3 (Homo sapiens) (UniProt P40763); test: ATG_STAT3_CIS: Attagene CIS-FACTORIAL HepG2 Assay for human Signal Transducer and Activator of Transcription 3 (STAT3) (AID 2282963); details: HepG2, Attagene cis-factorial STAT3 reporter transcription; actives raise or lower the signal
Method in brief: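 HepG2 cells transiently transfected with cis-element-driven multiple reporter transcription units; after 24 h chemical exposure, reporter mRNA measured by RT-PCR, 6-FAM primer-extension labelling, HpaI digestion and capillary electrophoresis. Bidirectional fitting versus DMSO baseline.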

[8] = ATG_TA_CIS: Attagene CIS-FACTORIAL HepG2 Assay for human TA Basal Promoter (AID 2282964); details: HepG2 Attagene CIS-factorial TA basal promoter reporter; actives raise or lower the signal
Method in brief: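 HepG2 cells transiently transfected with multiplexed cis-promoter reporter units, dosed 24 h. Reporter mRNA measured by RT-PCR, 6-FAM labelling, HpaI digestion and capillary electrophoresis; bidirectional fit versus DMSO baseline, serving as background control.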

[9] = ATG_TAL_CIS: Attagene CIS-FACTORIAL HepG2 Assay for human TAL Basal Promoter (AID 2282966); details: HepG2 Attagene cis-factorial TAL promoter reporter; actives raise or lower the signal;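 also: background control endpoint measuring basal TAL promoter reporter mRNA not a specific factor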
Method in brief: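 In this cell-based multiplex, HepG2 liver cells bearing cis-promoter reporter constructs are dosed for 24 hours. Total RNA is reverse-transcribed and amplified, labelled fragments are sized by capillary electrophoresis, and signal changes are fitted bidirectionally versus DMSO.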

[10] = ATG_TGFb_CIS: Attagene CIS-FACTORIAL HepG2 Assay for human Transforming Growth Factor (TGF) (AID 2282967); details: HepG2 Attagene CIS TGFb reporter, mRNA transcription; actives raise or lower the signal
Method in brief: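 HepG2 cells transiently transfected with cis-promoter-driven multiplexed reporter units; 24 h compound exposure. Reporter mRNA measured by RT-PCR, 6-FAM labeling, HpaI digestion and capillary electrophoresis; bidirectional fit versus DMSO baseline.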

[11] = ATG_VDRE_CIS: Attagene CIS-FACTORIAL HepG2 Assay for human Vitamin D Receptor Element (VDRE) (AID 2282968); details: HepG2 VDRE cis-reporter transcription, actives raise or lower the signal
Method in brief: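 HepG2 cells transiently transfected with cis-element reporter units, dosed 24 h; reporter mRNA measured by RT-PCR, 6-FAM labeling, HpaI digestion and capillary electrophoresis. Activity fitted bidirectionally against DMSO baseline.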

[12] = biological target: X-box-binding protein 1 (Homo sapiens) (UniProt P17861); test: ATG_Xbp1_CIS: Attagene CIS-FACTORIAL HepG2 Assay for human X-box Binding Protein 1 (XBP1) (AID 2282972); details: HepG2 XBP1 cis-element reporter, Attagene multiplex; actives raise or lower the signal
Method in brief: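 HepG2 cells transiently transfected with multiple cis-element reporter units report endogenous TF activity; 24 h exposure, then reporter mRNA measured by RT-PCR, 6-FAM labelling, HpaI digestion and capillary electrophoresis. Bidirectional fitting versus DMSO.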

[13] = ATG_GAL4_TRANS: Attagene TRANS-FACTORIAL HepG2 Assay for GAL4 (Internal Marker) (AID 2282976; active = hit-call score of the fitted dose curve at least 0.9, where 1 is the maximum); details: HepG2 Attagene TRANS GAL4 internal marker reporter
Method in brief: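 RT-PCR/capillary electrophoresis readout of reporter mRNA. HepG2, transient MRTU transfection (GAL4-UAS reporters), 24 h compound exposure. Background-control endpoint, positive direction vs DMSO baseline.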

[14] = ATG_PPRE_CIS: Attagene CIS-FACTORIAL HepG2 Assay for human Peroxisome Proliferator-activated Response Element (PPRE) (AID 2282958); details: HepG2 PPRE cis-element reporter, Attagene transcription factor profiling; actives raise or lower the signal
Method in brief: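 HepG2 cells transiently transfected with multiplexed cis-element reporter units measure endogenous transcription factor activity. After 24 h compound exposure, reporter mRNA is quantified by RT-PCR, 6-FAM labeling, HpaI digestion and capillary electrophoresis; bidirectional fits are made against DMSO baseline.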

[15] = ATG_RORE_CIS: Attagene CIS-FACTORIAL HepG2 Assay for human RAR-related Orphan Receptor Element (RORE) (AID 2282959); details: HepG2 Attagene cis-factorial RORE reporter, mRNA; actives raise or lower the signal
Method in brief: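 HepG2 cells transiently transfected with multiple cis-element reporter transcription units, exposed to chemical for 24 h. Reporter mRNA quantified by RT-PCR, 6-FAM primer-extension labeling, HpaI digestion and capillary electrophoresis; bidirectional fit versus DMSO baseline.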

[16] = ATG_TCF_b_cat_CIS: Attagene CIS-FACTORIAL HepG2 Assay for human T-Cell-Factor with beta-catenin (TCF/b-cat) (AID 2282965); details: HepG2 TCF/beta-catenin cis-reporter transcription, actives raise or lower the signal
Method in brief: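 Using capillary electrophoresis as the read-out, labelled reporter cDNA fragments from transiently transfected HepG2 were sized and quantified. Exposure lasted 24 hours; activity in either direction was referenced to DMSO.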

[17] = biological target: Nuclear receptor subfamily 1 group I member 3 (Homo sapiens) (UniProt Q14994); test: ATG_CAR_TRANS: Attagene TRANS-FACTORIAL HepG2 Assay for human Constitutive Androstane Receptor (CAR) (AID 2282969; active = hit-call score of the fitted dose curve at least 0.9, where 1 is the maximum;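 also: activators raise reporter mRNA above DMSO so AC50 marks induction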); details: HepG2 Attagene TRANS-FACTORIAL CAR reporter
Method in brief: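 HepG2 cells transiently transfected with multiplexed GAL4-UAS reporter units expressing chimeric NR-Gal4 proteins; compound exposure 24 h. Reporter mRNA measured by RT-PCR, 6-FAM labelling, HpaI digestion and capillary electrophoresis; gain-of-signal fitted against DMSO baseline.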

[18] = ATG_M_19_TRANS: Attagene TRANS-FACTORIAL HepG2 Assay for M19 Transcription Factor (Internal Marker) (AID 2282974; active = hit-call score of the fitted dose curve at least 0.9, where 1 is the maximum); details: HepG2 Attagene TRANS-FACTORIAL M19 internal marker reporter
Method in brief: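 HepG2 cells transiently transfected with multiple GAL4-UAS reporter transcription units were exposed to chemicals for 24 h. Reporter mRNA was read by RT-PCR, 6-FAM primer extension, HpaI digestion and capillary electrophoresis; gain of signal fitted relative to DMSO.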

[19] = biological target: Estrogen receptor (Homo sapiens) (UniProt P03372); test: ATG_ERa_TRANS: Attagene TRANS-FACTORIAL HepG2 Assay for human Estrogen Receptor alpha (ERa) (AID 2282970; active = hit-call score of the fitted dose curve at least 0.9, where 1 is the maximum); details: HepG2 Attagene TRANS ERa GAL4 reporter, mRNA
Method in brief: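 After 24 h of compound treatment, RNA from HepG2 cells bearing transfected GAL4-UAS reporter constructs is converted to cDNA, amplified and fluorescently labelled. Capillary electrophoresis resolves the ERa-linked reporter; DMSO serves as negative control.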

Measured: AC50

Sequence of Estrogen receptor (Homo sapiens) (P03372 whole entry, looked up, the tested form may be a part): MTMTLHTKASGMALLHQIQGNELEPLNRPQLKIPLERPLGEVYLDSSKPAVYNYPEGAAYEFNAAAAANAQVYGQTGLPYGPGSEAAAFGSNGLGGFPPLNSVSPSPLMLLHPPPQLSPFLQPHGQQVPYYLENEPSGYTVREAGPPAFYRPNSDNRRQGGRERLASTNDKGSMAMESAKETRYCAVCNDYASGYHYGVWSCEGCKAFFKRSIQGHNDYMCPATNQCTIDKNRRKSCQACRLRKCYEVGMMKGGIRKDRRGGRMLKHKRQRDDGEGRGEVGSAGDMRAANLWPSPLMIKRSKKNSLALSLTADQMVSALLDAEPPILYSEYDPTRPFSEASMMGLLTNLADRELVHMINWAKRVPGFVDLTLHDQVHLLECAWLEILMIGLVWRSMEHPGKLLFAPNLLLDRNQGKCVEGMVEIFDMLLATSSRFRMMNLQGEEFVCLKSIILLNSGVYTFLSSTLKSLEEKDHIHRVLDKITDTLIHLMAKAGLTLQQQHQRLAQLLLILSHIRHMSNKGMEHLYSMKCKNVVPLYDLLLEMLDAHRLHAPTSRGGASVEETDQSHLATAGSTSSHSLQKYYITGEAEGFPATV
Sequence of Paired box protein Pax-6 (Homo sapiens) (P26367 whole entry, looked up): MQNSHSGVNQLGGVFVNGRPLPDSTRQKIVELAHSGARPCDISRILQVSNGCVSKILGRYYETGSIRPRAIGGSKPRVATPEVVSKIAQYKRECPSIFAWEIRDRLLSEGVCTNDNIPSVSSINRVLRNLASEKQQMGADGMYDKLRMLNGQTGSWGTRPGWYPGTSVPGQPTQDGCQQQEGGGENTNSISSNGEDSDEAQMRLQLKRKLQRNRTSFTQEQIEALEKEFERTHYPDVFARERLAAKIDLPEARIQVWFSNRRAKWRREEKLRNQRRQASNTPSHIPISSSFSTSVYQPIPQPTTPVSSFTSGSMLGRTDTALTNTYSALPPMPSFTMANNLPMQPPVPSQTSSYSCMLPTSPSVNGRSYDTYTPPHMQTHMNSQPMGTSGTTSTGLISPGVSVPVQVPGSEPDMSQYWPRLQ
Sequence of Transcription factor Sp1 (Homo sapiens) (P08047 whole entry, looked up): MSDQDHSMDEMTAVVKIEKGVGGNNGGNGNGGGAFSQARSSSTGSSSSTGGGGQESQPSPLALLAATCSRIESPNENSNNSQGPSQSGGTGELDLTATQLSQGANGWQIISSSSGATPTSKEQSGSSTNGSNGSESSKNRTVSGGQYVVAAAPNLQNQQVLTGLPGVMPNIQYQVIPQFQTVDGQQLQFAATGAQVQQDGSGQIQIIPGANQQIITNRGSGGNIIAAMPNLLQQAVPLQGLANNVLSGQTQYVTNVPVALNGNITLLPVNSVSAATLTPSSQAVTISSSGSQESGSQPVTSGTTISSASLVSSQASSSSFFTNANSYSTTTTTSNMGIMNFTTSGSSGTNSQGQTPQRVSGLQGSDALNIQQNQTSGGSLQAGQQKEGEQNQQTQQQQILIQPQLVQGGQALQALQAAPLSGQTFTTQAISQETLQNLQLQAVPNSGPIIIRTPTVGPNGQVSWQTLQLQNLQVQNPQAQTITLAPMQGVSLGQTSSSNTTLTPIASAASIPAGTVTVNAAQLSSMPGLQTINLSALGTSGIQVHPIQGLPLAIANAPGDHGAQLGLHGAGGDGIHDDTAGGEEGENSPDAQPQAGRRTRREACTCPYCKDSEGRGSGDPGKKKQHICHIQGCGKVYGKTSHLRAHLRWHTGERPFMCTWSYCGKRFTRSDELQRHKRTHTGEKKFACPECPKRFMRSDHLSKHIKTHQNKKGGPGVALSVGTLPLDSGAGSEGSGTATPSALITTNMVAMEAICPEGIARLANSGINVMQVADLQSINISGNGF
Sequence of X-box-binding protein 1 (Homo sapiens) (P17861 whole entry, looked up): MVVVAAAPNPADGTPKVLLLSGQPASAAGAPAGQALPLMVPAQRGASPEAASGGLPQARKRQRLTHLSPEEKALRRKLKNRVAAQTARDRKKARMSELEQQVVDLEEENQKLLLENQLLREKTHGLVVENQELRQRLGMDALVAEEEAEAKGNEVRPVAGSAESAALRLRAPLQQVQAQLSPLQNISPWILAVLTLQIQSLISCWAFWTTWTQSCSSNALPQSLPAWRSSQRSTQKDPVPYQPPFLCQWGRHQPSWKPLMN
Sequence of Nuclear receptor subfamily 1 group I member 3 (Homo sapiens) (Q14994 whole entry, looked up, the tested form may be a part): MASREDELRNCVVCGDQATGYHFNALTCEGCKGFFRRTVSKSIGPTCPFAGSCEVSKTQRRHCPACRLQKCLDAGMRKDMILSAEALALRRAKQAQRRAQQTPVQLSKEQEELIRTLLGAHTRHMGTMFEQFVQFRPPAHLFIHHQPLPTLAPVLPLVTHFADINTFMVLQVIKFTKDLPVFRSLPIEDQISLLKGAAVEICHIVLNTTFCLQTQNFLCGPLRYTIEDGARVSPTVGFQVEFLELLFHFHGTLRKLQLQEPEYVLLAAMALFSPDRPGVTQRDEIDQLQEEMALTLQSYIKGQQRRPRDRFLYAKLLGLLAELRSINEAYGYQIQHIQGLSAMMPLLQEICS
Sequence of Signal transducer and activator of transcription 3 (Homo sapiens) (P40763 whole entry, looked up): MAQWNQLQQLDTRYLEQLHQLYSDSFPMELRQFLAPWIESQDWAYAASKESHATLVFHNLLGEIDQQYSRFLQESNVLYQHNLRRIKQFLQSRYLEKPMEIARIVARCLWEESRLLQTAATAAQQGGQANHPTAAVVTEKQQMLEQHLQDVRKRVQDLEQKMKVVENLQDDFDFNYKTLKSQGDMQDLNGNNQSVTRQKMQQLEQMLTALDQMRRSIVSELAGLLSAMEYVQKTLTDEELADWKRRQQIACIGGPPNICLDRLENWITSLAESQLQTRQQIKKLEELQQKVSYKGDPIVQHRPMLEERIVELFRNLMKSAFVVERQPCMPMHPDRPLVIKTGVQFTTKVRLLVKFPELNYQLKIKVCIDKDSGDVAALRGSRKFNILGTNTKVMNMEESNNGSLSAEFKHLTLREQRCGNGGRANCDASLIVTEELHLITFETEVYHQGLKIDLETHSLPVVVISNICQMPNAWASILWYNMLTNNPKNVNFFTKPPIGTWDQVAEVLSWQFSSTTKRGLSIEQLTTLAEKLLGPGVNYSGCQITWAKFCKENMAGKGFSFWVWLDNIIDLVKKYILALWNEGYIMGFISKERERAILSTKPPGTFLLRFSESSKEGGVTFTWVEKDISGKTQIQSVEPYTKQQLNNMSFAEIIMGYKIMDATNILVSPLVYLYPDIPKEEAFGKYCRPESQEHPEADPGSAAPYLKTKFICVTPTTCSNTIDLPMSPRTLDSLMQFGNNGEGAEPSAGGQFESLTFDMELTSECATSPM

CC(CC(C)C)=NO
not listed: [14] | [15] | [16] | [17] | [18] | [19]
inactive: all other assays above

C=CC(=O)NCOCCCC
active: [3] 36.7 µM | [11] 49.8 µM
not listed: [2] | [13] | [18] | [19]
inactive: all other assays above

[Cl][Sc]([Cl])[Cl]
not listed: [3] | [6] | [14] | [15] | [19]
inactive: all other assays above

CC1=CCC(C(C)C)C=C1 (centres undefined)
active: [3] 3.56 µM
not listed: [11] | [13] | [14] | [15] | [17] | [18]
inactive: all other assays above

CCCCC(C=O)CC (centres undefined)
not listed: [3] | [5] | [19]
inactive: all other assays above

CC(=O)CCC1=C(C)CCCC1(C)C
active: [19] 13 µM
not listed: [3] | [13]
inactive: all other assays above

CC(=O)OC/C=C(/C)CCC=C(C)C
not listed: [3] | [11] | [17]
inactive: all other assays above

From PubChem BioAssay (EPA / NIEHS)
